This note sets out measurements from article PMC7862700, “An all-to-all approach to the identification of sequence-specific readers for epigenetic DNA modifications on cytosine”.

Experiment in all cases: DAPPL (digital affinity profiling via proximity ligation, sequencing); 10 mM Tris-HCl pH 7.5, 50 mM NaCl, 1 mM DTT, 4% glycerol, room temperature, 30 min; GST-TFs on glutathione beads, 16-mer random dsDNA library, 0.1% formaldehyde crosslink after washing; high values mean tight binding
In assay [1] the target is T1, FLI1 (Homo sapiens, UniProt Q01543 1-452).
T1 sequence: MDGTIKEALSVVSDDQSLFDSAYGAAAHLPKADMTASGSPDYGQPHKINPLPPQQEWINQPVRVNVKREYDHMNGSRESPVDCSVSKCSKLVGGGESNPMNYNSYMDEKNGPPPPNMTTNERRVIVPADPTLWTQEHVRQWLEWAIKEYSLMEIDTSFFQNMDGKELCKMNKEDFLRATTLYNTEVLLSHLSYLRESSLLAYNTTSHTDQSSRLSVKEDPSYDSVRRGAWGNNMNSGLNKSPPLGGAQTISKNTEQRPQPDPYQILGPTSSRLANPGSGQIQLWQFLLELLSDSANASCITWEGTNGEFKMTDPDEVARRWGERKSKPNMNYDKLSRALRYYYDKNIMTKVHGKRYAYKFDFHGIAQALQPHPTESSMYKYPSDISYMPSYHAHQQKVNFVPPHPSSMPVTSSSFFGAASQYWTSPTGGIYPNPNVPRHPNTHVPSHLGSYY
To be noted: protein: recombinant; tags: N-terminal GST; dsDNA, one strand shown. In short, it runs like this:
(§1)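 In yeast, human transcription factors were expressed with a GST fusion, then pulled down on glutathione beads and given DNA barcodes. Pooled with a tag-only sample, they were exposed to 200 nmole of a 16-mer random double-stranded DNA library (Tris/NaCl/DTT/glycerol buffer, room temperature, 30 min), washed, crosslinked with 0.1% formaldehyde, proximity-ligated using BsaI/T4 ligase for 1 h at 37 °C, PCR-amplified and read on an Illumina NextSeq500. Each hexamer's frequency of reads for a factor, divided by the matching frequency for the tag-only sample, gives the binding signal.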

Assay [2] addresses T2, ELK1 (Homo sapiens, UniProt P19419 1-428).
T2 sequence: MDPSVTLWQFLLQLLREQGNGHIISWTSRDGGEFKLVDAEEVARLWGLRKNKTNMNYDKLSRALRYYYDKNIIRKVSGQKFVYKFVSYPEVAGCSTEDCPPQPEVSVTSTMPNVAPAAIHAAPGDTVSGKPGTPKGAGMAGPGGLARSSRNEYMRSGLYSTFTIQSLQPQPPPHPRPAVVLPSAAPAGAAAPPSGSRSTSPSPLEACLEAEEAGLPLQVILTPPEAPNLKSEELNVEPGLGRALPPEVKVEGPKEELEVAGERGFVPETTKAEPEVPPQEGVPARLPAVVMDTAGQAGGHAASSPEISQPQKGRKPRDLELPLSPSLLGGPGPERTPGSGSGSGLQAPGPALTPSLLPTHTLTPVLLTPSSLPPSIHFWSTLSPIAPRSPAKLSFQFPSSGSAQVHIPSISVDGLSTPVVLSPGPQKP
To be noted: protein: recombinant; tags: N-terminal GST; dsDNA, one strand shown. In short, it runs like this: as §1

The target of assay [3] is T3, GABPA (Homo sapiens, UniProt Q06546 1-454).
T3 sequence: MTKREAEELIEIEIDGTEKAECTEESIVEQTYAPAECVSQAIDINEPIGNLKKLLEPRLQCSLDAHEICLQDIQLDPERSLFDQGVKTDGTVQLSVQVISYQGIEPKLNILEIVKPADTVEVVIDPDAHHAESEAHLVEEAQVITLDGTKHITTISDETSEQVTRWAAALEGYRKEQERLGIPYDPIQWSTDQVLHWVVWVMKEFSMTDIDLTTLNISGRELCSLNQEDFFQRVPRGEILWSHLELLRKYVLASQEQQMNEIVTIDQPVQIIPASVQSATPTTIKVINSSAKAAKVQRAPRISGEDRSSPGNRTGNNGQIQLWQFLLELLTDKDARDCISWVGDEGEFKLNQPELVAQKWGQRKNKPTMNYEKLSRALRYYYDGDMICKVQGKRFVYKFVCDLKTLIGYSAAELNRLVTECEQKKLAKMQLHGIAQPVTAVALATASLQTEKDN
The conditions noted are these: protein: recombinant; tags: N-terminal GST; dsDNA, one strand shown. An outline of the steps:
as §1

Assay [4] addresses T4, ERG (Homo sapiens, UniProt P11308 1-479).
T4 sequence: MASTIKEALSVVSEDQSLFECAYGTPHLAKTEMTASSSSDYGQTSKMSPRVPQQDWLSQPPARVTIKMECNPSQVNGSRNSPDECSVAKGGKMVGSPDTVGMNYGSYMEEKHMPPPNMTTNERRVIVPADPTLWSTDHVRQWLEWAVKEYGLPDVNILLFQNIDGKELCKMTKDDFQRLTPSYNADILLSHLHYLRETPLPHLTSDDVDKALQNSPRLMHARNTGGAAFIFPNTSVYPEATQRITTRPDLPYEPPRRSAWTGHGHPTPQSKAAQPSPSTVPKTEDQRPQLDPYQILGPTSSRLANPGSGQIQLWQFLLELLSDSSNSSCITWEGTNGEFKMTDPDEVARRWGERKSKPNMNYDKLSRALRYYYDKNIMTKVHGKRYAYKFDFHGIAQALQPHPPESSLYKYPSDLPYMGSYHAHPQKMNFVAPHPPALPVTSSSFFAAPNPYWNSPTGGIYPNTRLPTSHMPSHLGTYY
The conditions noted are these: protein: recombinant; tags: N-terminal GST; dsDNA, one strand shown. In short, it runs like this: as §1

In assay [5] the target is ELF1 (Homo sapiens, UniProt P32519 1-619). To be noted: protein: recombinant; tags: N-terminal GST; dsDNA, one strand shown. In short, it runs like this:
as §1

Assay [6] concerns the target T5, EHF (Homo sapiens, UniProt Q9NZC4 1-300).
T5 sequence: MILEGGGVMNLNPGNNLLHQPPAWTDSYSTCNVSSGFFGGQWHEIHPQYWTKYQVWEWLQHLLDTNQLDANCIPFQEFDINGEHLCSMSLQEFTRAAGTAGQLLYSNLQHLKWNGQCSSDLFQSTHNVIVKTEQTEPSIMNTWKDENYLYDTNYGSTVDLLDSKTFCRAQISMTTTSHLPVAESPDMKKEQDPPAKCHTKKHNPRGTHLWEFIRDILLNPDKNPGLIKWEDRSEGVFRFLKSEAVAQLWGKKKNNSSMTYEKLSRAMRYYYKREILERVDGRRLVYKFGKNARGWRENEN
The conditions noted are these: protein: recombinant; tags: N-terminal GST; dsDNA, one strand shown. An outline of the steps:
as §1

Assay [7] has as its target SPI1 (Homo sapiens, UniProt P17947 1-270). To be noted: protein: recombinant; tags: N-terminal GST; dsDNA, one strand shown. An outline of the steps:
as §1

The target of assay [8] is SPIB (Homo sapiens, UniProt Q01892 1-262). To be noted: protein: recombinant; tags: N-terminal GST; dsDNA, one strand shown. In short, it runs like this: as §1
For assay [9], the target named is T6, ELK3 (Homo sapiens, UniProt P41970 1-407).
T6 sequence: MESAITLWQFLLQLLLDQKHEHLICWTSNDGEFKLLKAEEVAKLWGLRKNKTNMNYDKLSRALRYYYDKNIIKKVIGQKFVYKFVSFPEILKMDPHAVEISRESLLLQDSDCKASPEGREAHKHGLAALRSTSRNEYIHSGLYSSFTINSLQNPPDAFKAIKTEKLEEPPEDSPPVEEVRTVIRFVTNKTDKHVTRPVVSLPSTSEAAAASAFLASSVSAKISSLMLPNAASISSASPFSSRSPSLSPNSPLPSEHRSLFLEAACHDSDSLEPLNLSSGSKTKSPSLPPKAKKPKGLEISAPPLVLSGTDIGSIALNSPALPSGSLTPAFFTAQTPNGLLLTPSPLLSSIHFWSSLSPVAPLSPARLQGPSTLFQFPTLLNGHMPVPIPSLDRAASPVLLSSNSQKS
To be noted: protein: recombinant; tags: N-terminal GST; dsDNA, one strand shown. An outline of the steps: as §1

Assay [10] addresses T7, FEV (Homo sapiens, UniProt Q99581 1-238).
T7 sequence: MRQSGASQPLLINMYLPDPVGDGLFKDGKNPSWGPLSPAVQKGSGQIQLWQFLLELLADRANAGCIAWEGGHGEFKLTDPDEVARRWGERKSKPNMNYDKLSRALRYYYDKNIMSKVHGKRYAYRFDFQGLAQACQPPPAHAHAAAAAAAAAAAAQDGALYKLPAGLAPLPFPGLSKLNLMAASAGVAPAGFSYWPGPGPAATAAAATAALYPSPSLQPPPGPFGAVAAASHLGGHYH
To be noted: protein: recombinant; tags: N-terminal GST; dsDNA, one strand shown. An outline of the steps:
as §1

The target in assay [11] is ETV5 (Homo sapiens, UniProt P41161 1-510). The conditions noted are these: protein: recombinant; tags: N-terminal GST; dsDNA, one strand shown. An outline of the steps: as §1
Assay [12] deals with HSF1 (Homo sapiens, UniProt Q00613 1-529). The conditions noted are these: protein: recombinant; tags: N-terminal GST; chain copies: 3; dsDNA, one strand shown. In short, it runs like this: as §1
Assay [13] has as its target T8, SPIC (Homo sapiens, UniProt Q8N5J4 1-248).
T8 sequence: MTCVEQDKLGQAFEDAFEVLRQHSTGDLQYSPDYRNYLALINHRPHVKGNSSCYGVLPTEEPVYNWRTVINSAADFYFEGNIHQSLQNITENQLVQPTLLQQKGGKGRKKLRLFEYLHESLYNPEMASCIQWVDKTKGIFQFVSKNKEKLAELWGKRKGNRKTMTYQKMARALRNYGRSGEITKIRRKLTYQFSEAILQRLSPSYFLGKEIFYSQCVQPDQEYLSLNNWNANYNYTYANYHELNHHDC
The conditions noted are these: protein: recombinant; tags: N-terminal GST; dsDNA, one strand shown. An outline of the steps: as §1

Assay [14] addresses ELF4 (Homo sapiens, UniProt Q99607 1-663). The conditions noted are these: protein: recombinant; tags: N-terminal GST; dsDNA, one strand shown. In short, it runs like this: as §1
Assay [15] concerns the target T9, ELK4 (Homo sapiens, UniProt P28324-2 1-405).
T9 sequence: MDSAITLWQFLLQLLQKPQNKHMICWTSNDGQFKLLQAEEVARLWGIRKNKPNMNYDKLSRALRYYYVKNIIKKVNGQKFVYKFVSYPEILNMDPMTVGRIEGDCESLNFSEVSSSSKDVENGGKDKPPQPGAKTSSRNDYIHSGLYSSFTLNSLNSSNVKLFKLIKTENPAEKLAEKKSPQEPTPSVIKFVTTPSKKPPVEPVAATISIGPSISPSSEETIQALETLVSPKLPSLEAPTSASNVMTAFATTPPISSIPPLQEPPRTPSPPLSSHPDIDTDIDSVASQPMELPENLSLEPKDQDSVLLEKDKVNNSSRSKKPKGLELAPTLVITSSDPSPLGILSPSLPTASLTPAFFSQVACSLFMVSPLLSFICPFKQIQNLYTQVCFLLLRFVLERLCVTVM
The conditions noted are these: protein: recombinant; tags: N-terminal GST; dsDNA, one strand shown. An outline of the steps: as §1

The target of assay [16] is T10, ETV2 (Homo sapiens, UniProt O00321 1-342).
T10 sequence: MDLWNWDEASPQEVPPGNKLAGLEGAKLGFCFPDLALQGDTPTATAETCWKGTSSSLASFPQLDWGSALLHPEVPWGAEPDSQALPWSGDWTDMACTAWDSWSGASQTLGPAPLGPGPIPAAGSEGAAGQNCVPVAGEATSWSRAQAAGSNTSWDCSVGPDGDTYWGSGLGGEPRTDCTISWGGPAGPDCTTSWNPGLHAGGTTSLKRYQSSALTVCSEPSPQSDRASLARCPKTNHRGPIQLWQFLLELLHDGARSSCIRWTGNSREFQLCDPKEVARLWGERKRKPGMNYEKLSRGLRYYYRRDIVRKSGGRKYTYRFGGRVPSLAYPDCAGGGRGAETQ
To be noted: protein: recombinant; tags: N-terminal GST; dsDNA, one strand shown. In short, it runs like this:
as §1

The target in assay [17] is T11, ELF3 (Homo sapiens, UniProt P78545 1-371).
T11 sequence: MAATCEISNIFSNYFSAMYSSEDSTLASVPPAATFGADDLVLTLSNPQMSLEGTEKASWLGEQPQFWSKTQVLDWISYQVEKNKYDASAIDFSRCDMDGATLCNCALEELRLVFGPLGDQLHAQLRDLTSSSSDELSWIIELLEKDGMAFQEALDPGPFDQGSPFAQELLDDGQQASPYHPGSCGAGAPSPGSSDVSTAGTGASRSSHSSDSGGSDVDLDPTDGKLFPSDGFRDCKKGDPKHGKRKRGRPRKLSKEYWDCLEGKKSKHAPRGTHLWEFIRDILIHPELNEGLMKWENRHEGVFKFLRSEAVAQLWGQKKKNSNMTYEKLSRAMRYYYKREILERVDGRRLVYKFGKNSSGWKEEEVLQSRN
The conditions noted are these: protein: recombinant; tags: N-terminal GST; dsDNA, one strand shown. In short, it runs like this:
as §1

Assay [18] deals with CRX (Homo sapiens, UniProt O43186 1-299). To be noted: protein: recombinant; tags: N-terminal GST; dsDNA, one strand shown. In short, it runs like this:
as §1

Assay [19] has as its target ETV1 (Homo sapiens, UniProt P50549 1-477). To be noted: protein: recombinant; tags: N-terminal GST; dsDNA, one strand shown. An outline of the steps: as §1

Chain of ETV1 (P50549 whole entry): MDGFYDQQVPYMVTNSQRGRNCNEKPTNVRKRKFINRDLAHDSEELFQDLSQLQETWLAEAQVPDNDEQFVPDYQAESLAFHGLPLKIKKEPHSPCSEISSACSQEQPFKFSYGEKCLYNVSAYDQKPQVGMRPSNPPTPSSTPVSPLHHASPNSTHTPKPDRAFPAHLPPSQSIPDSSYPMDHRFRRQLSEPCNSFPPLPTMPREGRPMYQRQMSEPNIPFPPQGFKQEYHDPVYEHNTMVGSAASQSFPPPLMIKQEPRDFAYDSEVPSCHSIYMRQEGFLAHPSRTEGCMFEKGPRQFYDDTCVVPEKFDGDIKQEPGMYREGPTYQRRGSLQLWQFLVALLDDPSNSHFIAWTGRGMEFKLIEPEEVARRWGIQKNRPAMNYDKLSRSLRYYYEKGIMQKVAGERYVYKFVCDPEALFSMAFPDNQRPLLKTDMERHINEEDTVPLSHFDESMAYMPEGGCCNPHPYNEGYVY
Chain of SPIB (Q01892 whole entry): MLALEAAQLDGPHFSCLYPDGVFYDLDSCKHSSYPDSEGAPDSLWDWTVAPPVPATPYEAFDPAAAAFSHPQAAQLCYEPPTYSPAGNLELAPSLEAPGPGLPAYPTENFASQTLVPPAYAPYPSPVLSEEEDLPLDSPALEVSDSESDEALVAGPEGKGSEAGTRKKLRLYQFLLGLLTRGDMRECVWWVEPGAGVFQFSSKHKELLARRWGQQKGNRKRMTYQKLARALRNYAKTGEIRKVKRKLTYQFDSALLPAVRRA
Chain of ETV5 (P41161 whole entry): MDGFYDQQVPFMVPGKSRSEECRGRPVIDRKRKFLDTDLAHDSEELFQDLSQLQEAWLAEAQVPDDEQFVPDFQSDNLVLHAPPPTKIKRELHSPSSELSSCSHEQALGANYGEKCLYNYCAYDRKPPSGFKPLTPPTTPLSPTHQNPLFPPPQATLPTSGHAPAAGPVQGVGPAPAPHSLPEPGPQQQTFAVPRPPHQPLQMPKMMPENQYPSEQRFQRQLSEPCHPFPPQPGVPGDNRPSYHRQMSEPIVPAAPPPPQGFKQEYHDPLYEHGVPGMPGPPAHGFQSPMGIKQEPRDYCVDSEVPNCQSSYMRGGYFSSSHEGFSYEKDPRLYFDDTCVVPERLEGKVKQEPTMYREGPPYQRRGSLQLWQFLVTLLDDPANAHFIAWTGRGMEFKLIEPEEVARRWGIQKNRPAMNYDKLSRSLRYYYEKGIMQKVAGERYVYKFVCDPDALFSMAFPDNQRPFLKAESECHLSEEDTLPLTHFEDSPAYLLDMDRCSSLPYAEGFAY
Chain of ELF1 (P32519 whole entry): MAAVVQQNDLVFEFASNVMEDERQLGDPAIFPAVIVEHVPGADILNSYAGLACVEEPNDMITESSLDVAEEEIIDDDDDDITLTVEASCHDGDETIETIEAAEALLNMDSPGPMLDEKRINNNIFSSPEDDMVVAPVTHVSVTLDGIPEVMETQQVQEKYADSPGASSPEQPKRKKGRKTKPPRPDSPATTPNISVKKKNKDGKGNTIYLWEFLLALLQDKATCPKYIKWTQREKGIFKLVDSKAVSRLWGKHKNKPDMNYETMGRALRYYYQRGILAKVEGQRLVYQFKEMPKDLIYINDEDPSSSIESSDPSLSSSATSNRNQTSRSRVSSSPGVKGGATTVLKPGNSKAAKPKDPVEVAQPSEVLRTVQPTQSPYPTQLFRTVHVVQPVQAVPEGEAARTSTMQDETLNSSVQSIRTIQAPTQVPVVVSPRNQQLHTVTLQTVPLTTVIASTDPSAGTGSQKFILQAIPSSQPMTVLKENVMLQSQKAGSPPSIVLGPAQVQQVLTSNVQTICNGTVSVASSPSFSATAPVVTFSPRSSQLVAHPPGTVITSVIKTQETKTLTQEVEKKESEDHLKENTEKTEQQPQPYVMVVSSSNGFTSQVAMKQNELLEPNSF
Chain of ELF4 (Q99607 whole entry): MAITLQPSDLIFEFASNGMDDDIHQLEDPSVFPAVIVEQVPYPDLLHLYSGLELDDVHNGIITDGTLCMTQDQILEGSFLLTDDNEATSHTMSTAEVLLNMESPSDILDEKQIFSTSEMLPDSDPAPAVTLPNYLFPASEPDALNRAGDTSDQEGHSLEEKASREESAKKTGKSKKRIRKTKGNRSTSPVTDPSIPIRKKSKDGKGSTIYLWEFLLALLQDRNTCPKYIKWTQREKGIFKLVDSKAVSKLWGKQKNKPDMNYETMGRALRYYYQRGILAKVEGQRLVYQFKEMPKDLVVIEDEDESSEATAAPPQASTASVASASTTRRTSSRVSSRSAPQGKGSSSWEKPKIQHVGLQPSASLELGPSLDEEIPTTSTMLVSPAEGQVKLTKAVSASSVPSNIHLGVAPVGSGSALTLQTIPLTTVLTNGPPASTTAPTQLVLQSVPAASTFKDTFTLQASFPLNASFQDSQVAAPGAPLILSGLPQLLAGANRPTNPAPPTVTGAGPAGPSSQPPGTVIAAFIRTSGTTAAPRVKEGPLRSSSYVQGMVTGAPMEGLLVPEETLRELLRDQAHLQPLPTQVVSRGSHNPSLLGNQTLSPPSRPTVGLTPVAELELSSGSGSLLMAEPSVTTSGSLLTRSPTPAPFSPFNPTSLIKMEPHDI
Chain of HSF1 (Q00613 whole entry): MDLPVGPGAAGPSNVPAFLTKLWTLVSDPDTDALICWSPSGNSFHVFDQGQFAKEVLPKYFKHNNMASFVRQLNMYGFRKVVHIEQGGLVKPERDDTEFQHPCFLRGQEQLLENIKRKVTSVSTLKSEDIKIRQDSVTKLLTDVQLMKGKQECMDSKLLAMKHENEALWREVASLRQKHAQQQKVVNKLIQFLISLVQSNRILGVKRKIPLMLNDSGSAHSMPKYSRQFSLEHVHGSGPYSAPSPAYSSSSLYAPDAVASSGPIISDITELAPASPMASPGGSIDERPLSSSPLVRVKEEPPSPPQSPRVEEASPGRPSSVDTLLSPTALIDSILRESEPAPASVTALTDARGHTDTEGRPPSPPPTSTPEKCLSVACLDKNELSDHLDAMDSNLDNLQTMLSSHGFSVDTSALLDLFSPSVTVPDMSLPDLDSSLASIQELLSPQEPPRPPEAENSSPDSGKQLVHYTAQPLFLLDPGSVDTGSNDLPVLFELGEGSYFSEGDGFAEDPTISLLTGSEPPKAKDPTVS
Chain of CRX (O43186 whole entry): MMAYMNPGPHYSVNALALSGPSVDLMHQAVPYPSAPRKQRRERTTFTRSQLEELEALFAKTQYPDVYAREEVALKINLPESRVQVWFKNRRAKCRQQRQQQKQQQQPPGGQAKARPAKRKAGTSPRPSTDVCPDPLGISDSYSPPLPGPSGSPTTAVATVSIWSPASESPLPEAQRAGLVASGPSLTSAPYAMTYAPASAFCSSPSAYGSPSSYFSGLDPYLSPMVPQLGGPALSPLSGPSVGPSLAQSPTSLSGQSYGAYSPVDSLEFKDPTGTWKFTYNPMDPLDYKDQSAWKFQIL

In the case of TCACAA, the binding signal in assay [1] was 1.18 fold enrichment (6-mer frequency, TF over GST control); in [2] it was 1.14 fold enrichment (6-mer frequency, TF over GST control); in assay [3], 1.21 fold enrichment (6-mer frequency, TF over GST control); in assay [4] it was 1.11 fold enrichment (6-mer frequency, TF over GST control); in [5] it was 1.23 fold enrichment (6-mer frequency, TF over GST control); in assay [6] it was 1.11 fold enrichment (6-mer frequency, TF over GST control). Besides, the binding signal was 1.06 fold enrichment (6-mer frequency, TF over GST control) in assay [7]; 1.13 fold enrichment (6-mer frequency, TF over GST control) in assay [8]; 1.17 fold enrichment (6-mer frequency, TF over GST control) in assay [9]; 1.14 fold enrichment (6-mer frequency, TF over GST control) in assay [10]; 1.12 fold enrichment (6-mer frequency, TF over GST control) in [11]; 1.03 fold enrichment (6-mer frequency, TF over GST control) in assay [12]. Moreover, the binding signal was 1.18 fold enrichment (6-mer frequency, TF over GST control) in assay [13]; 1.12 fold enrichment (6-mer frequency, TF over GST control) in assay [14]; 1.21 fold enrichment (6-mer frequency, TF over GST control) in assay [15]; 1.16 fold enrichment (6-mer frequency, TF over GST control) in assay [16]; 1.15 fold enrichment (6-mer frequency, TF over GST control) in assay [17]; 1.09 fold enrichment (6-mer frequency, TF over GST control) in [18]. Also, the binding signal in [19] was 1.13 fold enrichment (6-mer frequency, TF over GST control).
